TEAD-YAP inh = TEAD-YAP interaction inhibition. inhibition, % at 9.12 µM. 640,000 compounds, 1.4% hits. AID 1259422. HEK-TIYL cells, TEAD-Gal4/YAP UAS-luciferase luminescence; in the data active = inhibition above about 32%;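 also: 0% = median of test compound wells and 100% = reference inhibitor wells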
MITF primary = inhibitors of human MITF; O75030; AlphaScreen MITF homodimerization, bead proximity signal; inhibition, % at 2.6 µM; 650,000 compounds, 0.91% hits; AID 1259374; in the data active = inhibition above about 50%;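 also: 0% = vehicle wells with protein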
GPR151 activ = human GPR151 activation; 650,000 compounds, 1% hits; PathHunter beta-arrestin GPR151 cells, luminescence; Q8TDV0; activation, % at 11.2 µM; in the data active = activation above about 4.9%;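 also: 0% = median of compound wells and 100% = cells with positive control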
Target sequence (Q8TDV0 whole entry, looked up): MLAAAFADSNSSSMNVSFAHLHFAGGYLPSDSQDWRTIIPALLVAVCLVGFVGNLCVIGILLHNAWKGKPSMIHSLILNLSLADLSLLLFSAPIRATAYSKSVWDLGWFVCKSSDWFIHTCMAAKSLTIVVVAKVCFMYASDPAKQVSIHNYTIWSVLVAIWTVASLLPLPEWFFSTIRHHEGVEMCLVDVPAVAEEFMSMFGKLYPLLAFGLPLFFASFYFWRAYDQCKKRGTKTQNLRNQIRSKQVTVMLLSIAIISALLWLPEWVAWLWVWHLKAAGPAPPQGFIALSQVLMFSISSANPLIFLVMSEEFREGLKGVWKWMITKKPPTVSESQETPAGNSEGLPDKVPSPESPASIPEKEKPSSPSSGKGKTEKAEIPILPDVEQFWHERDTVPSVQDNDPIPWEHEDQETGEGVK
FBW7 act = activators of human E3 ligase FBW7; Q969H0; AlphaScreen FBW7–phospho-cyclin E peptide binding, activator screen; normalized activity (activation), % at 26.1 µM; 650,000 compounds, 0.13% hits; AID 1259310; in the data active = normalized activity above about 1.9%;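 also: purified mutant Fbw7 with reduced substrate affinity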
GPR151 confirm = human GPR151 activation, confirmation screen. shares compounds with GPR151 activ. GPR151 PathHunter beta-arrestin cells, luminescence, 90 min; % of EA-reagent control over plate median. activation, % at 11.2 µM. 6,700 tested, under 10 active;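 active = mean percent activation across replicates above the confirmation screen cutoff of 4.91%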
GPR119 ag = GPR119 activation, counter-screen for GPR151 activators. GPR119 PathHunter beta-arrestin cells, luminescence, 90 min; 0 = compound-well median, 100 = enzyme-acceptor control. shares compounds with GPR151 activ. AID 1508611. activation, % at 11.2 µM. 6,700 compounds, 0.3% hits;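 active = mean percent activation in the counterscreen above 29.09%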;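 also: counterscreen on off-target GPR119 to flag nonselective hits from the GPR151 activator screen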
The depositor's hits bear a star; nt = not tested or not shown. Rows were chosen to be rich in hits. Some 3.5% of all compounds tested hit in one or more screens of this group.

SMILES	TEAD-YAP inh	MITF primary	GPR151 activ	FBW7 act	GPR151 confirm	GPR119 ag
COc1ccc(CCNc2nc(-c3ccc(OC)cc3)nc3c2ncn3C(C)C)cc1	-1	0	1	0	nt	nt
O=C(Nc1cc2c3c(c1)CC(=O)N3CCC2)c1ccc(-c2ccccc2)cc1	-12	-2	-2	0	nt	nt
CCN(CC)S(=O)(=O)c1cccc(-c2n[nH]c(=S)n2-c2cccc(OC)c2)c1	-2	7	1	0	nt	nt
CCC(=O)Oc1c(OC)cc(C=O)cc1OC	-2	0	1	0	nt	nt
Cc1nc(N2CCOCC2)nc2c1CCC2	-11	7	10*	0	-1	-10
C=CCNC(=O)c1ccccc1NC(=O)CN(c1cccc([N+](=O)[O-])c1)S(C)(=O)=O	4	11	13*	1	1	-6
CC(=O)c1ccc(NC(=O)NS(=O)(=O)c2ccc(C)cc2)cc1	-6	0	5.4*	0	0	7
Cc1cccc2c(C3=NC(=S)NC3=O)c(O)n(C)c12	8	18	2	1	nt	nt
COc1ccc(-c2nc3ccccc3c(=O)n2NCc2cccc(OC)c2)cc1	8	10	0	0	nt	nt
CCOc1ccc(NC(=O)Nc2ccc(C)cc2)cc1	-21	11	1	0	nt	nt
CCOc1ccc(-n2c(CNC(=O)c3ccco3)nnc2SCC(=O)Nc2cc(C)ccc2C)cc1	-2	0	0	0	nt	nt
O=C(c1ccco1)N1CCN(C(=S)NCC2CCCO2)CC1 (stereo not given)	9	-10	6.4*	0	0	-2
COc1cc(=O)n2c(c1C(=O)N(C)Cc1cscn1)CCN(CC=C(C)C)CC2	1	16	1	0	nt	nt
CN1CCN(CCCOc2ccc(C#N)cc2)CC1	13	2	0	0	nt	nt
N#CCCN(CCC#N)S(=O)(=O)c1ccc(C(=O)Nc2ccccc2C#N)cc1	10	2	1	0	nt	nt
Cc1ccccc1Cc1c(C)nc2nc(SCC(=O)NC(C)(C)C)nn2c1C	1	7	16*	0	0	-10
COc1ccccc1N1CCN(C2CCCN(S(=O)(=O)c3ccc(C)cc3)C2)CC1 (stereo not given)	1	-6	1	0	nt	nt
CSCCCNC(=O)CC1C(=O)NCCN1C1Cc2ccccc2C1 (stereo not given)	4	10	4.9*	0	0	0
N#C/C(=C\c1ccsc1)c1nnc2n1CCCCC2	-2	10	1	0	nt	nt
COC(=O)c1ccccc1NC(=O)COc1ccc(C=O)cc1	0	1	8.0*	0	0	-10
COC(=O)[C@@H]1CCCN1Cc1ccc2c(c1)CN(Cc1c[nH]c3ccccc13)CCO2	-4	9	6.9*	0	0	1
CCCNC(=O)C1CCN(C(=O)N2CC(C)Oc3ccc(Cl)cc32)CC1 (stereo not given)	6	-3	11*	0	0	-4
CC(C)CC(C(=O)N1CCCCCC1)N1Cc2ccccc2C1=O (stereo not given)	4	0	0	0	nt	nt
Cc1cc(C)n(-c2nc3c(c(=O)n2CC(=O)NCc2ccc(F)cc2)CCCC3)n1	8	-13	0	0	nt	nt
O=C1CCCN1CCCNc1nc(-c2csc3ccccc23)nc2c1ncn2-c1ccsc1	12	8	1	0	nt	nt
SMILES	TEAD-YAP inh	MITF primary	GPR151 activ	FBW7 act	GPR151 confirm	GPR119 ag
COc1ccc(NC(=S)NC(=O)c2ccc3c(c2)OCO3)c([N+](=O)[O-])c1	2	4	7.0*	0	-1	-11
O=C(CCCl)Nc1ncc(Cc2ccccc2)s1	-1	8	1	0	nt	nt
COc1cc(OC)c(/C=C2/NC(=O)N(Cc3ccc(F)cc3)C2=O)c(OC)c1	-6	0	6.2*	0	1	-2
O=[N+]([O-])c1ccccc1NCCNCCO	3	-1	7.9*	0	0	-2
Cc1cccc(C2(C(=O)O)CCCC2)c1	-9	8	1	0	nt	nt
COC(=O)c1ccc2c(=O)n(Cc3ccc(C(=O)NC4CCCCCC4)cc3)c(=S)[nH]c2c1	-7	-10	6.0*	0	-2	-21
O=[N+]([O-])c1ccc(-c2ccc(S(=O)(=O)N3CCOCC3)cc2)cc1	9	3	5.6*	0	-1	-13
Fc1ccc(CNc2ccc3ncc(-c4ccc5c(c4)OCO5)n3n2)cc1	23	12	8.4*	0	0	4
Brc1ccc2nc(-c3c[nH]c4ccccc34)cn2c1	-29	2	7.1*	0	0	-8
CC[C@H](C)[C@@H]1NC(=O)[C@@H]2C[C@H](NC(=O)NCc3cccc(F)c3)CN2C1=O	3	4	0	0	nt	nt
COC(=O)C1=C(C)N(C)C(=O)NC1c1ccc(Br)cc1 (stereo not given)	11	9	5.2*	0	0	-4
CC(C)(C)c1ccc(C(=O)N/N=C/c2cccnc2)cc1	-18	-11	0	0	nt	nt
CCOC(=O)C1CCCN(CCC(C)c2ccccc2)C1 (stereo not given)	1	34	8.1*	0	0	-5
CC(OCc1ccccc1)C(NC(=O)OC(C)(C)C)C(=O)Nc1nccs1 (stereo not given)	1	-1	13*	0	1	7
COC(=O)c1cc(C(=O)Nc2ccc(Br)cc2F)cc([N+](=O)[O-])c1	-14	-6	0	0	nt	nt
CCCC(=O)NC(c1ccc(OC)cc1)c1cc([N+](=O)[O-])c2cccnc2c1O (stereo not given)	5	21	2	0	nt	nt
COc1cc(C2c3c(oc4ccc(F)cc4c3=O)C(=O)N2c2nccs2)ccc1O (stereo not given)	8	9	6.2*	0	-1	4
CCN1C(=O)NC(c2cc(C)ccc2C)C(C(=O)OC)=C1C (stereo not given)	5	11	0	0	nt	nt
COC(=O)C1=C(C)N=c2s/c(=C\c3c(F)cccc3Cl)c(=O)n2C1c1ccccc1 (stereo not given)	14	-3	5.3*	0	0	6
CCOC(=O)CSc1nc2c(sc(=S)n2Cc2ccccc2)c(=O)n1-c1cccc(Cl)c1	10	3	0	0	nt	nt
CCCC(=O)Nc1nc2ccccc2s1	-39	13	-2	0	nt	nt
COc1ccc(-c2nc(NCCN(C(C)C)C(C)C)c3ncn(-c4ccsc4)c3n2)cc1	7	-8	-1	0	nt	nt
CC(=O)COc1ccc2c(C(F)(F)F)cc(=O)oc2c1	4	-23	-1	0	nt	nt
O=C(Oc1ccc([N+](=O)[O-])cc1)c1ccc(N2C(=O)C3C4CCC(C4)C3C2=O)cc1 (stereo not given)	1	-5	7.5*	0	0	0
C/C(=N\Nc1ccc(C(F)(F)F)cc1[N+](=O)[O-])C1CC1	7	8	4	0	nt	nt

Screening results deposited in PubChem by The Scripps Research Institute Molecular Screening Center.
